# Source: PubChem BioAssay (NCATS)
# Unmarked numbers belong to inactive results. Records with an inconclusive call do not appear. A call without a number means that no potency is given here. Activity calls are given as the source filed them. The call rests on the fitted dose curve; in most records, active means well fitted curve in the direction sought with a large enough effect; inconclusive means small, poorly fitted or top-dose-only effect, or another doubt; inactive means no such curve, though single readings can be large; an effect the other way counts as inactive or inconclusive.
# Tests used:
# [1] = OV-KATE Cancer Cell Toxicity qHTS against the NCATS CANVASS Library (AID 1347345); further: potency means the concentration at half of the fitted maximal effect
# Outline: (§1)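 Toxicity is measured over 72 h of compound exposure at 37 degrees C under 5% CO2. Each well holds 1000 cells, pre-incubated for 4 hours before dosing across an 11-point range. CellTiter-Glo luminescence gives viability.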
# [2] = HPAF-II Cancer Cell Toxicity qHTS against the NCATS CANVASS Library (AID 1347346); further: nearly all actives have a fitted effect of over 55% in size; further: potency means the concentration at half of the fitted maximal effect
# Outline: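 HPAF-II cells at 1000 cells/well were treated with an 11-point concentration series for 72 hours at 37 degrees C. Viability read by CellTiter-Glo luminescence.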
# [3] = OV-SAHO Cancer Cell Toxicity qHTS against the NCATS CANVASS Library (AID 1347348); further: nearly all actives have a fitted effect of over 55% in size; further: potency means the concentration at half of the fitted maximal effect
# Outline: as §1
# [4] = COV-362 Cancer Cell Toxicity qHTS against the NCATS CANVASS Library (AID 1347352); further: potency means the concentration at half of the fitted maximal effect
# Outline: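 Cells at 1000/well were given compound 4 h after plating in an 11-point series. Viability was read by CellTiter-Glo luminescence after 72 h at 37 degrees C.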
# [5] = HPAF-II 24hr Apoptosis Induction qHTS against the NCATS CANVASS Library (AID 1347356)
# Outline: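 HPAF-II cells (500/well) exposed to compounds in 11-point series for 24 h at 37 degrees C; caspase-3/7 activity read by Caspase-Glo luminescence after 15 min at room temperature. Doxorubicin titration as control.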
# [6] = HEK293 18hr Apoptosis Induction qHTS against the NCATS CANVASS Library (AID 1347357)
# Outline: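 Caspase-Glo 3/7 luminescence (15 min, room temperature) measured apoptosis after an 18-hour, 37 degrees C exposure of HEK293 cells (500 cells/well) to compounds in 11 points.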
# [7] = HPAF-II 12hr Apoptosis Induction qHTS against the NCATS CANVASS Library (AID 1347358)
# Outline: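 HPAF-II cells, 500/well in DMEM + 10% FBS, exposed 12 hours at 37 degrees C to compound (11-point). Caspase-Glo 3/7 added for 15 min at room temperature; luminescence reflects caspase-3/7 activity.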
# [8] = HEK293 24hr Apoptosis Induction qHTS against the NCATS CANVASS Library (AID 1347359)
# Outline: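 Caspase-3/7 activation measured as luminescence from the DEVD-based Caspase-Glo reagent, 15 min at room temperature, following 24-hour compound treatment of HEK293 cells.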
# [9] = HPAF-II 18hr Apoptosis Induction qHTS against the NCATS CANVASS Library (AID 1347360)
# Outline: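 Caspase-3/7 activation was measured with luminescent Caspase-Glo 3/7 reagent (15 min, RT) in HPAF-II cancer cells (500 cells/well). Before detection, cells had been treated for 18 h at 37 C with compounds (11 points).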
# [10] = target: Luciferin 4-monooxygenase (Photinus pyralis) (UniProt P08659); assay: Firefly luciferase counterscreen qHTS: Assay Interference Panel against the NCATS CANVASS Library (AID 1347363); further: potency means the concentration at half of the fitted maximal effect
# Chain of Luciferin 4-monooxygenase (Photinus pyralis) (P08659 whole entry, looked up): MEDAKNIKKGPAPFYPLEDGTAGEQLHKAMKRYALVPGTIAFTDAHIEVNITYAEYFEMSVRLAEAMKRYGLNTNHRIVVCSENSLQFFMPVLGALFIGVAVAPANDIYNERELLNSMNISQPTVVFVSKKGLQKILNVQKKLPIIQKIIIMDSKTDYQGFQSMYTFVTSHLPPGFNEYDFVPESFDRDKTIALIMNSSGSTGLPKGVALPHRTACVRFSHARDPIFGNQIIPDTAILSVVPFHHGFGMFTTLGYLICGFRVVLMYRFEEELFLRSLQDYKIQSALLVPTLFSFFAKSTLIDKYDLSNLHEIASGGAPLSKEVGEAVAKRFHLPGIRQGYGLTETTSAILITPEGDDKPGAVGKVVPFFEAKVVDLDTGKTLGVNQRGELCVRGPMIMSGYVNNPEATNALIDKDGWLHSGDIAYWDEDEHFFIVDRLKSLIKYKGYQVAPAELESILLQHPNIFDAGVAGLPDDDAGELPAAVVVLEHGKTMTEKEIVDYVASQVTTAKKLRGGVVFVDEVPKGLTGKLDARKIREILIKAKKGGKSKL
# Outline: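 Luminescence inhibition readout: compounds (11-point qHTS) sat 15 min at room temperature with substrate mix (0.013 mM luciferin and ATP), then firefly luciferase was added and signal read 5 min later.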
# [11] = KB-3-1 Cancer Cell Toxicity qHTS against the NCATS CANVASS Library (AID 1347366); further: nearly all actives have a fitted effect of over 75% in size; further: potency means the concentration at half of the fitted maximal effect
# Outline: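 CellTiter-Glo luminescence measured viability after 72 h at 37C. KB-3-1 cells were seeded at 500 per well in DMEM/10% FBS.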
# [12] = qHTS for ATAD5 Antagonist screened against the NCATS CANVASS Library (AID 1347370); further: nearly all actives have a fitted effect of over 65% in size; further: potency means the concentration at half of the fitted maximal effect
# Outline: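 HEK293T cells with stably integrated ATAD5-luciferase reporter, 2000/well, 5 h attachment; compounds plus 10 µM 5-fluorouridine, 16 h at 37 °C. Luciferase luminescence read, with CellTiter-Fluor viability read first.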
# [13] = J3T Cancer Cell Toxicity qHTS against the NCATS CANVASS Library (AID 1347371); further: potency means the concentration at half of the fitted maximal effect
# Outline: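 J3T dog glioma cells, 500 per well, treated 72 h at 37C with compounds (11-point qHTS); viability from ATP content by CellTiterGlo luminescence; bortezomib titration as control.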
# [14] = target: Nuclear receptor subfamily 1 group I member 3 (Homo sapiens) (UniProt Q14994); assay: qHTS for Constitutive Androstane Receptor (CAR) Agonist screened against the NCATS CANVASS Library (AID 1347373);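 further: every well also contained 1.5 µM PK11195 alongside the test compound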
# Chain of Nuclear receptor subfamily 1 group I member 3 (Homo sapiens) (Q14994 whole entry, looked up): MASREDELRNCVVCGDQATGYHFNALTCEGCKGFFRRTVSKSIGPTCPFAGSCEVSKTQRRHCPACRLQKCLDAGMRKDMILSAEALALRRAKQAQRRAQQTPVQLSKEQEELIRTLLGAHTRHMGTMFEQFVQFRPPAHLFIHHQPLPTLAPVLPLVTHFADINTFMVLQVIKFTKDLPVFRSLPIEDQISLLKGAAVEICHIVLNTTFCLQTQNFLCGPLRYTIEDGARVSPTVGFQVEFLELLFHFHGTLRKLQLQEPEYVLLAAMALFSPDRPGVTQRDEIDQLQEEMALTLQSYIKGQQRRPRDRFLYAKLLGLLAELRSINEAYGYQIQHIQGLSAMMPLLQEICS
# Outline: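 HepG2 cells stably carrying hCAR and a CYP2B6-2.2kb luciferase reporter, treated 24hr at 37C with compounds plus 1.5uM PK11195; activation by ONE-Glo luminescence, viability by CellTiter-Fluor.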
# [15] = 10-beta competent E. coli microbial cell viability qHTS against the NCATS CANVASS Library (AID 1347376); further: series mostly up to about 46 µM
# Outline: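 10-beta competent E. coli (0.2 OD) were exposed overnight at 37C to compounds in an 11-point series. Viability was read as ATP-dependent BacTiter-Glo luminescence after 20 min at room temperature.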
# [16] = qHTS for Inflammasome Signaling Inhibitors: IL-1-beta AlphaLISA screen against the NCATS CANVASS Library (AID 1347379);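 further: human THP-1 cells primed with LPS then triggered with ATP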
# Outline: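 THP-1 cells pretreated 1 hr with compound (up to 57.5 uM final), then stimulated with LPS (250 ng/mL final) and ATP (1.25 mM final). Secreted IL-1B measured by AlphaLISA after 16 hr; glyburide as positive control.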
# [17] = Inflammasome Signaling qHTS Counterscreen: IL-1-beta AlphaLISA counterscreen against the NCATS CANVASS Library (AID 1347381);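 further: cell-free check with purified IL-1β in medium and no THP-1 cells; series mostly up to about 57 µM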
# Outline: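 Cell-free interference check: compounds added to medium spiked with 4 pg purified IL-1β. Anti-IL-1β acceptor beads (6 ug/mL) with 0.6 nM biotinylated antibody added for 1 h at RT, then streptavidin donor beads (24 ug/mL) for 30 min in the dark. AlphaLISA read at 680/615 nm.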
# [18] = Cytotoxicity qHTS for assessment of Hepg2 cells membrane integrity screened against the NCATS CANVASS Library (AID 1347387)
# Outline: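 HepG2 cells (2000/well) attached overnight, then exposed 5 hr at 37C to compounds in an 11-point series (0.59 nM - 46 uM final). LDH release from damaged membranes read fluorometrically (CytoTox-ONE; 560/590 nm) after 10 min at room temperature.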
# [19] = Viability qHTS for inhibitors of the SERCaMP assay screened against the NCATS CANVASS Library (AID 1347400); further: nearly all actives have a fitted effect of over 70% in size; further: potency means the concentration at half of the fitted maximal effect
# Outline: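 SH-SY5Y-GLuc SERCaMP MJH297-derived cells, 1000/well, plated 4 h, then exposed to compounds in an 11-point qHTS series for 48 h at 37C. Viability read as CellTiter-Glo luminescence.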
# [20] = MCF7 Cancer Cell Toxicity qHTS against the NCATS CANVASS Library (AID 1347369); further: potency means the concentration at half of the fitted maximal effect
# Outline: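 Cytotoxicity was measured as CellTiterGlo luminescence (ATP) after 72 h at 37 °C. The cells were MCF7 at 500 per well, with an 11-point compound concentration series.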
Compound,Potency [1],Potency [2],Potency [3],Potency [4],outcome [5],Potency [6],Potency [7],Potency [8],Potency [9],Potency [10],Potency [11],Potency [12],Potency [13],outcome [14],outcome [15],Potency [16],outcome [17],outcome [18],Potency [19],Potency [20]
CCCCCCCCC[C@@H]1C[C@@H]2CC[C@H]3[C@@H](C(=O)OCCCCN=C(N)N)[C@@H](C)N=C(N1)N23,13 µM (active),14.7 µM (active),9.2 µM (active),13 µM (active),inactive,inactive,inactive,inactive,inactive,inactive,0.578 µM (active),inactive,11.5 µM (active),inactive,inactive,21.2 µM (active),inactive,inactive,inactive,
CO[C@@H]1[C@H](O)[C@@H](C)O[C@@H](OC[C@@H]2C(C)OC(=O)/C=C/[C@H](C)C(O[C@@H]3O[C@H](C)CC4(OC(=O)O[C@@H]4C)C3O)[C@@H](C)CC(C)C(=O)CC[C@H]3OC23)[C@@H]1OC (stereo not given in full),inactive,inactive,inactive,inactive,inactive,inactive,inactive,inactive,inactive,inactive,inactive,,inactive,inactive,inactive,inactive,inactive,inactive,inactive,inactive
CN1CC[C@]2(c3cccc4c3N[C@@H]3N(C)CC[C@]43[C@@]34CCN(C)[C@@H]3Nc3c([C@]56CCN(C)[C@H]5Nc5ccccc56)cccc34)c3ccccc3N[C@H]12,8.38 µM (active),8.41 µM (active),3.75 µM (active),5.94 µM (active),inactive,inactive,,inactive,inactive,inactive,4.69 µM (active),9.33 µM (active),2.64 µM (active),inactive,,24.3 µM (active),,,4.8 µM (active),2.34 µM (active)
C=C1C[C@@]23C=CC(=O)[C@@](C)(CCC(=O)Nc4c(OC5O[C@H](CO)[C@@H](O)[C@H](O)[C@H]5O)ccc(C(=O)O)c4O)C2C[C@@H]1CC3 (stereo not given in full),inactive,inactive,inactive,inactive,inactive,inactive,inactive,inactive,inactive,inactive,inactive,inactive,inactive,inactive,inactive,inactive,inactive,inactive,,inactive
C/C=C/C(=O)[C@@H](C)C1=CC(=O)C2=C(O[C@@]34CC[C@H](O)C(C)(C)[C@@H]3CC[C@H](C)[C@@]4(C)C2)C1=O,8.38 µM (active),3.75 µM (active),6.66 µM (active),,,,,,,inactive,20.9 µM (active),7.41 µM (active),5.26 µM (active),inactive,inactive,3.43 µM (active),inactive,inactive,13.5 µM (active),13.1 µM (active)
C=C1C(=O)C[C@H]2C[C@@H]1[C@]2(C)CCC=C(C)C,inactive,inactive,inactive,inactive,inactive,inactive,inactive,inactive,inactive,inactive,inactive,inactive,inactive,inactive,inactive,inactive,inactive,inactive,inactive,inactive
CC(C)=CCC/C(C)=C/Cc1c(O)c(CC=C(C)C)c(O)c2c(=O)c3cc(O)ccc3oc12,2.36 µM (active),13.3 µM (active),10.6 µM (active),18.8 µM (active),inactive,inactive,inactive,inactive,inactive,inactive,,13.2 µM (active),inactive,inactive,inactive,,inactive,inactive,inactive,16.5 µM (active)
C1=C2CCCN[C@@H]2[C@@H]2CCN3CCCC[C@@H]3[C@H](C1)C2,inactive,inactive,inactive,inactive,inactive,inactive,inactive,inactive,inactive,inactive,inactive,inactive,inactive,inactive,inactive,inactive,inactive,inactive,inactive,inactive
C[C@@H](O)[C@H]1OC(=O)C=C2[C@]3(C)[C@H]4[C@H](OC(=O)[C@@]4(C)[C@@H](O)[C@H]4O[C@H]43)[C@H]3O[C@@]231,3.34 µM (active),3.35 µM (active),1.33 µM (active),1.88 µM (active),inactive,inactive,inactive,inactive,inactive,inactive,1.48 µM (active),inactive,3.32 µM (active),inactive,inactive,12.2 µM (active),inactive,inactive,7.6 µM (active),
COc1ccc(/C=C2\COc3cc(O)ccc3C2=O)cc1,inactive,inactive,inactive,inactive,inactive,inactive,inactive,inactive,inactive,0.485 µM (active),inactive,inactive,inactive,,inactive,,inactive,inactive,,inactive
C/C(=C\[C@H](C)C(=O)CCCC1CC(=O)NC(=O)C1)[C@@H]1OC(=O)/C=C/CC/C=C/C[C@@H](O)[C@@H]1C,2.11 µM (active),1.49 µM (active),2.98 µM (active),,inactive,inactive,inactive,inactive,inactive,inactive,14.8 µM (active),2.34 µM (active),2.64 µM (active),inactive,inactive,9.68 µM (active),inactive,inactive,5.38 µM (active),inactive
